# Source: PubChem (National Center for Advancing Translational Sciences (NCATS))
# The list is not random: actives were taken first. Their share in the collection is about 8%.
# KB-3-1 tox – qHTS assay for MDR1-selective chemotherapeutics: Primary screen using the parental adenocarcinoma cell KB-3-1. KB-3-1 viability, CellTiter-Glo ATP luminescence, 72 h. Potency, µM (doses to about 46.1 µM), most hits filed as cytotoxic. 400,000 tested, 1.4% active. AID 1347075, 2019; also: nearly all actives have a fitted effect of over 60% in size
#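 Luminescent ATP read-out (CellTiter-Glo) measures survival of drug-naive KB-3-1 cells after 72 h compound exposure at 37 °C. Titration series was screened from lowest to highest concentration, with DMSO vehicle plates as background controls.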
# SW480 rereplic – A quantitative high throughput screen for small molecules that induce DNA re-replication in SW480 colon adenocarcinoma cells | SW480 DNA re-replication, Hoechst DNA content imaging, 48 h | AID 624297, 2012 | 340,000 tested, 1.8% active | Potency, µM (doses to about 46.1 µM), most hits filed as activators; also: nearly all actives have a fitted effect of over 55% in size
#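 Quantitative HTS format with DMSO vehicle controls; 48 hr drug incubation at 37 C, then 40 min Hoechst staining and scanning imager measurement at 405 nm excitation.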
# HT1080NT lethal – qHTS for induction of synthetic lethality in tumor cells producing 2HG: qHTS for the HT-1080-NT fibrosarcoma cell line; AID 686970, 2013; 360,000 tested, 1.6% active; Potency, µM (series often up to 46.1 µM), actives largely listed as cytotoxic; HT-1080-NT fibrosarcoma viability, CellTiter-Glo ATP luminescence, 48 h;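 also: NT is the 2HG producing partner of a matched IDH1 knockdown line; nearly all actives have a fitted effect of over 55% in size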
#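 Luminescent CellTiter-Glo readout after 48 hours of compound exposure at 37 degrees C defined viability of HT-1080-NT cells. Activity was normalized to DMSO wells and cell-free media wells; concentration-response curves were fitted and assigned curve classes.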
# HT1080 IDH1KD tx – qHTS for induction of synthetic lethality in tumor cells producing 2HG: qHTS for the HT-1080-IDH1KD cell line; 360,000 tested, 2% active; Potency, µM (doses to about 46.1 µM), actives largely listed as cytotoxic; HT-1080 IDH1 knockdown viability, ATP luminescence, 48 h
#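 Cytotoxicity counter-line: IDH1KD HT-1080, 48 h, CellTiter-Glo. Curves classed by r2, magnitude and activity.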
# MCF10A rereplic – A quantitative high throughput screen for small molecules that induce DNA re-replication in MCF 10a normal breast cells. MCF 10A DNA re-replication, Hoechst nuclear intensity, 48 h. Potency, µM (top dose mostly 46.1 µM), usual class: activators. 350,000 tested, 2.9% active; also: nearly all actives have a fitted effect of over 50% in size
# KB-V1 cytotox – qHTS assay for MDR1-selective chemotherapeutics: Primary screen using the drug-selected MDR subline cells KB-V1; 400,000 tested, 3.4% active; KB-V1 MDR cells viability, CellTiter-Glo, 72 h; AID 1347076, 2019; Potency, µM (highest dose often 46.1 µM), hits mostly cytotoxic; also: nearly all actives have a fitted effect of over 60% in size
#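 In this primary screen, KB-V1 cells overexpressing P-gp are incubated with library compounds (lowest to highest concentration) for 72 h at 37 degrees C before a luminescent ATP viability read.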
# A number is an active result; 0 = inactive; ? = inconclusive; - = no result shown; ! = not active in a repeat; [ ] = remark or other dose. Calls follow the shape of the dose curve; as a rule, active = well fitted curve in the direction sought with a large enough effect; inconclusive = small, poorly fitted or top-dose-only effect, or another doubt; inactive = no such curve, though single readings can be large; an effect the other way counts as inactive or inconclusive.
SMILES,KB-3-1 tox,SW480 rereplic,HT1080NT lethal,HT1080 IDH1KD tx,MCF10A rereplic,KB-V1 cytotox
CC/C(=C(/CC)c1ccc(O)cc1)c1ccc(O)cc1,0,?,?,15µM,24µM,?
O=C(c1ccccc1OCc1ccccc1Br)N1CCN(c2ncccn2)CC1,?,?,?,?,?,6.5µM
CC(C)(C)C(=O)NCCCc1nc2ccccc2n1CCCOc1ccc(Cl)cc1,?,0,?,?,?,16µM
O=C(Nc1ccc([N+](=O)[O-])cc1)Nc1ccc(Cl)cc1F,?,?,0,0,?,18.4µM
C=CCNc1nc(-c2sc(NC(=O)C(C)(C)C)nc2C)c(-n2cc(-c3ccccc3)nn2)s1,?,-,?,?,-,16µM
CCOC(=O)CS(=O)(=O)c1nc(-c2ccc(F)cc2)cc(C(F)(F)F)n1,3.26µM,0,6.51µM,13µM,3.66µM,0
CCNc1nc(NCC)nc(SCCOc2ccc(C)cc2)n1,?,0,0,?,21µM,?
COc1ccccc1OCC(=O)N1CCCC(Nc2ccc(C)c(C)c2)C1 (stereo not given),-,0,0,0,?,-
O=c1oc(-c2ccc(O)c(O)c2)cc2cccc(O)c12,0,16µM,0,0,7.3µM,0
O=C(Nc1csc([N+](=O)[O-])c1)Nc1c(Cl)cccc1Cl,0,0,0,0,0,0
Clc1ccc(/C=N/Nc2nnc(-c3ncc[nH]3)c3ccccc23)cc1,0,0,?,?,0,7.31µM
Cc1nnsc1-c1onc(C)c1C(=O)Nc1cc(Cl)cc(Cl)c1,0,0,?,?,0,16µM
O=C(C[n+]1cccc2cc(Cl)ccc21)c1ccc2c(c1)CCCC2,0,-,-,-,-,0
O=C(Nc1ccccc1NC(=O)NC1CCCCC1)NC1CCCCC1,?,?,0,0,3.66µM,0
COc1ccc(CCn2c(=N)c(C(=O)NC3CCCC3)cc3c(=O)n4ccccc4nc32)cc1,0,23µM,0,0,21µM,0
Cn1nnnc1SCCNCc1ccc(OCc2ccccc2)cc1,0,-,-,-,-,?
c1ccc(CNc2ncnc3ccccc23)cc1,?,0,0,0,0,8.2µM!
Cc1cccc(C(=O)NCC(=O)N2CCN(c3ccccn3)CC2)c1,0,0,0,0,0,21µM
Cc1ccnc(NC(=S)N2CCN(c3ccc(F)cc3)CC2)c1,0,-,-,-,-,0
Cc1ccc(SCc2nc(-c3ccccc3)no2)cc1,0,0,0,0[9.24 µM],0,0
COc1ccccc1CNC(=O)COC(=O)c1cc(C)nc2ccccc12,-,0,0,0,0,-
C=CCn1c(SCc2nc3cc(C(=O)OC)ccc3c(=O)[nH]2)nc2sc(CC)cc2c1=O,0,0,0,0,0,5.17µM
O=C1NC[C@@H](c2ccccc2)OC(=O)[C@@H](Cc2ccc(F)cc2)CC/C=C/C[C@H]1CC(=O)N(CCO)Cc1ccccc1,?,4.6µM,?,-,?,?
Cc1ccc(/C=c2/sc3n(c2=O)CCCN=3)o1,0,0,0,0,0,0
CC(C)=CCOc1ccc2ccc(=O)oc2c1,0,0,0,0,0,0
SMILES,KB-3-1 tox,SW480 rereplic,HT1080NT lethal,HT1080 IDH1KD tx,MCF10A rereplic,KB-V1 cytotox
O=C(Nc1cccnc1Cl)c1ccc(Cl)c([N+](=O)[O-])c1,0,23.1µM,0,0,0,0
COc1cccc(CN(C)C(=O)CNC(=O)c2cccs2)c1OC,0,0,0,0,0,?
O=C(Nc1ccc2nc(-c3cccnc3)[nH]c2c1)C12CC3CC(CC(C3)C1)C2,11µM,0[9.22 µM],13µM,18µM,0,?
CC1CCN(C(=O)c2ccc3c(c2)N(Cc2ccccc2F)C(=O)c2ccccc2S3(=O)=O)CC1,0,-,-,-,-,0
Cc1cc(=O)oc2cc(NC(=O)C(C)Oc3cccc(Cl)c3)ccc12 (stereo not given),0,0,26µM,?,?,0
COc1ccccc1N(CC(=O)NCC1CCCO1)C(=O)CNS(=O)(=O)c1ccc(C)cc1 (stereo not given),0,0,0,0,0,0
O=C(C1=C(c2ccccc2)C(=O)c2ccccc2C1=O)c1ccccc1,?,7.31µM,?,14.6µM,5.17µM,?
CCSc1nnc(-c2cnn(-c3ccccc3)c2-n2cccc2)n1C,0,0,0,0,0,0
COc1ccc(C(=O)NC(=S)NNC(=O)c2ccc(NC(=O)C(C)C)cc2)cc1,?,0,0,0,?,2.6µM
Cc1ccccc1NCc1nc2ccccc2n1CCOc1ccccc1,15µM,-,-,-,-,?
CCOc1ccccc1CNCCCSc1nnnn1C,0,-,-,-,-,0
CCN(Cc1ccccc1)C(c1cccc(C#N)c1)c1nnnn1C(C)(C)C (stereo not given),0,0,0,?,0,13µM
COc1ccc(-n2cc(-c3ccc(OC)c(OC)c3)[nH]c2=S)cc1,0,?,0,0,0,0
COc1cc(OC)cc(C(=O)Nc2nc(-c3nnn(-c4ccc(F)c(Cl)c4)c3C)ns2)c1,0,-,-,-,-,0
CN(C(=O)c1ccc2c(Cl)c3c(nc2c1)CCC3)c1ccccc1F,0,-,-,-,-,0
Cc1ccccc1NC(=O)CN1C(=O)CCn2nc(-c3cccn3C)cc21,0,-,-,-,-,0
COc1cc(/C=C/c2ccc3cccc(O)c3n2)cc(Cl)c1OC,?,4.6µM,?,?,15µM,?
Cc1nc(NCCN2CCOCC2)c2nnn(Cc3c(F)cccc3Cl)c2n1,0,0,0,0,0,18µM
